Assay results from PubChem BioAssay AID1159580 (chemical genetic matrix, 2015).
Hit rate of the full screen: of about 5,500 compounds, about 2,000 (36%) were called active. Roughly 18% stayed inconclusive and do not appear here. No stated cut-off is given here; in the data, active means normalized growth mostly below about 0.91 (no sharp cut-off); inconclusive means no clear call, values can overlap the other calls; inactive means mostly above about 0.92. This is one part of the list.

Test: chemical genetic growth profiling, strain panel (AID 1159580);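 further: tested at 20 µM; growth read once vehicle control cultures reached saturation at 30 °C; 1 = growth at the plate median or of vehicle wells; lower values mean less growth of the strain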
Conditions: growth OD

Measured: normalized growth

CC(C)CC(NC(=O)OCC1c2ccccc2-c2ccccc21)C(=O)O (stereo unspecified)
inactive: S. cerevisiae deletion strains, locus YAL013W, strain DEP1, hits give low values 1.01 | S. cerevisiae deletion strains, locus YBR021W, strain FUR4, hits give low values 0.994 | S. cerevisiae deletion strains, locus YBR229C, strain ROT2, hits give low values 0.997 | S. cerevisiae deletion strains, locus YCL029C, strain bik1, hits give low values 1.03 | S. cerevisiae deletion strains, locus YDL035C, strain GPR1, hits give low values 0.998 | S. cerevisiae deletion strains, locus YDL074C, strain BRE1, hits give low values 1 | S. cerevisiae deletion strains, locus YDL101C, strain DUN1, hits give low values 1.02 | S. cerevisiae deletion strains, locus YDL134C, strain PPH21, hits give low values 0.986 | S. cerevisiae deletion strains, locus YDL185W, strain tfp1, hits give low values 0.998 | S. cerevisiae deletion strains, locus YDL192W, strain arf1, hits give low values 1.01 | S. cerevisiae deletion strains, locus YDR101C, strain arx1, hits give low values 1.01 | S. cerevisiae deletion strains, locus YDR150W, strain NUM1, hits give low values 0.995 | S. cerevisiae deletion strains, locus YDR162C, strain NBP2, hits give low values 1.01 | S. cerevisiae deletion strains, locus YDR318W, strain mcm21, hits give low values 1.02 | S. cerevisiae deletion strains, locus YDR388W, hits give low values 1.01 | S. cerevisiae deletion strains, locus YDR502C, strain sam2, hits give low values 1.02 | S. cerevisiae deletion strains, locus YEL061C, strain CIN8, hits give low values 0.997 | S. cerevisiae deletion strains, locus YER110C, hits give low values 1.02 | S. cerevisiae deletion strains, locus YER155C, strain BEM2, hits give low values 1 | S. cerevisiae deletion strains, locus YER167W, strain BCK2, hits give low values 0.995 | S. cerevisiae deletion strains, locus YGL078C, strain dbp3, hits give low values 1 | S. cerevisiae deletion strains, locus YGL086W, strain mad1, hits give low values 0.981 | S. cerevisiae deletion strains, locus YGL248W, strain PDE1, hits give low values 1 | S. cerevisiae deletion strains, locus YGR078C, strain PAC10, hits give low values 1.02 | S. cerevisiae deletion strains, locus YGR135W, strain pre9, hits give low values 1.02 | S. cerevisiae deletion strains, locus YGR229C, strain SMI1, hits give low values 0.982 | S. cerevisiae deletion strains, locus YGR252W, strain gcn5, hits give low values 0.916 | S. cerevisiae deletion strains, locus YHR030C, strain SLT2, hits give low values 1.01 | S. cerevisiae deletion strains, locus YHR079C, strain IRE1 (second series), hits give low values 1.01 | S. cerevisiae deletion strains, locus YHR094C, strain hxt1, hits give low values 0.997 | S. cerevisiae deletion strains, locus YHR129C, strain ARP1, hits give low values 1.01 | S. cerevisiae deletion strains, locus YHR200W, strain rpn10, hits give low values 1.01 | S. cerevisiae deletion strains, locus YIL066C, strain RNR3, hits give low values 1.02 | S. cerevisiae deletion strains, locus YIL073C, strain SPO22, hits give low values 1.03 | S. cerevisiae deletion strains, locus YIL125W, strain kgd1, hits give low values 0.992 | S. cerevisiae deletion strains, locus YIR030C, strain dcg1, hits give low values 1 | S. cerevisiae deletion strains, locus YJL095W, strain BCK1, hits give low values 1.07 | S. cerevisiae deletion strains, locus YJL134W, strain LCB3, hits give low values 1 | S. cerevisiae deletion strains, locus YJL168C, strain set2, hits give low values 1.01 | S. cerevisiae deletion strains, locus YJL187C, strain SWE1 (second series), hits give low values 1.02 | S. cerevisiae deletion strains, locus YJR043C, strain POL32, hits give low values 1.02 | S. cerevisiae deletion strains, locus YJR075W, strain HOC1, hits give low values 0.997 | S. cerevisiae deletion strains, locus YKL009W, strain mrt4, hits give low values 0.969 | S. cerevisiae deletion strains, locus YKL068W, hits give low values 0.997 | S. cerevisiae deletion strains, locus YKL085W, strain MDH1 (second series), hits give low values 1 | S. cerevisiae deletion strains, locus YKL085W, strain MDH1, hits give low values 1 | S. cerevisiae deletion strains, locus YKL190W, strain CNB1, hits give low values 0.985 | S. cerevisiae deletion strains, locus YKR001C, strain vps1, hits give low values 1.06 | S. cerevisiae deletion strains, locus YLR039C, strain RIC1, hits give low values 1.05 | S. cerevisiae deletion strains, locus YLR058C, strain SHM2, hits give low values 0.997 | S. cerevisiae deletion strains, locus YLR102C, strain apc9, hits give low values 1.01 | S. cerevisiae deletion strains, locus YLR262C, strain YPT6, hits give low values 1.11 | S. cerevisiae deletion strains, locus YLR268W, strain sec22, hits give low values 1.06 | S. cerevisiae deletion strains, locus YLR330W, strain CHS5, hits give low values 0.984 | S. cerevisiae deletion strains, locus YLR342W, strain FKS1 (second series), hits give low values 0.985 | S. cerevisiae deletion strains, locus YLR371W, strain rom2, hits give low values 1.01 | S. cerevisiae deletion strains, locus YLR418C, strain cdc73, hits give low values 1 | S. cerevisiae deletion strains, locus YML016C, strain PPZ1, hits give low values 0.995 | S. cerevisiae deletion strains, locus YML032C, strain rad52, hits give low values 1.01 | S. cerevisiae deletion strains, locus YML124C, strain tub3, hits give low values 1 | S. cerevisiae deletion strains, locus YMR078C, strain ctf18, hits give low values 1.01 | S. cerevisiae deletion strains, locus YMR223W, strain ubp8, hits give low values 0.982 | S. cerevisiae deletion strains, locus YMR263W, strain SAP30, hits give low values 1.01 | S. cerevisiae deletion strains, locus YMR307W, strain GAS1, hits give low values 0.985 | S. cerevisiae deletion strains, locus YNL067W, strain RPL9B, hits give low values 1.03 | S. cerevisiae deletion strains, locus YNL128W, strain TEP1, hits give low values 1.02 | S. cerevisiae deletion strains, locus YNL153C, strain GIM3, hits give low values 1.02 | S. cerevisiae deletion strains, locus YNL233W, strain BNI4, hits give low values 1.01 | S. cerevisiae deletion strains, locus YNL250W, strain rad50, hits give low values 0.996 | S. cerevisiae deletion strains, locus YNL271C, strain bni1, hits give low values 1 | S. cerevisiae deletion strains, locus YNL298W, strain CLA4, hits give low values 0.994 | S. cerevisiae deletion strains, locus YNL307C, strain MCK1, hits give low values 1.02 | S. cerevisiae deletion strains, locus YNL322C, strain KRE1, hits give low values 1 | S. cerevisiae deletion strains, locus YNR052C, strain pop2, hits give low values 1.01 | S. cerevisiae deletion strains, locus YOL006C, strain TOP1, hits give low values 1.1 | S. cerevisiae deletion strains, locus YOL012C, strain htz1 1.27 | S. cerevisiae deletion strains, locus YOL147C, strain pex11, hits give low values 1.01 | S. cerevisiae deletion strains, locus YOR061W, strain CKA2, hits give low values 0.991 | S. cerevisiae deletion strains, locus YOR069W, strain VPS5, hits give low values 1 | S. cerevisiae deletion strains, locus YOR136W, strain idh2, hits give low values 0.99 | S. cerevisiae deletion strains, locus YOR144C, strain elg1, hits give low values 1 | S. cerevisiae deletion strains, locus YOR184W, strain ser1, hits give low values 1.05 | S. cerevisiae deletion strains, locus YOR316C, strain cot1, hits give low values 1.01 | S. cerevisiae deletion strains, locus YPL055C, strain LGE1, hits give low values 0.963 | S. cerevisiae deletion strains, locus YPL241C, strain CIN2, hits give low values 0.993 | S. cerevisiae deletion strains, locus YPR119W, strain clb2, hits give low values 1 | S. cerevisiae deletion strains, locus YPR141C, strain kar3, hits give low values 0.999 | S. cerevisiae deletion strains, locus YPR163C, strain tif3, hits give low values 1.02 | S. cerevisiae deletion strains, locus YPR167C, strain met16, hits give low values 1.01 | S. cerevisiae deletion strains, strain wtn01, hits give low values 1.04 | S. cerevisiae strains, strain wild type, hits give low values 1
